# Data from PubChem BioAssay AID588342 (National Center for Advancing Translational Sciences (NCATS), 2011).
# Hit rate of the full screen: of about 360,000 compounds, about 25,000 (6.9%) were called active. Roughly 9% stayed inconclusive and do not appear here. Shown is part of a subset that was picked to be rich in actives. Values without a mark were called inactive. The call rests on the fitted dose curve; in most records, active means well fitted inhibition curve with a large enough effect; inconclusive means small, poorly fitted or top-dose-only effect; inactive means flat fitted curve, though single readings scatter.
# Target: Luciferin 4-monooxygenase (Photinus pyralis) (UniProt P08659)
# Sequence (P08659 whole entry, looked up): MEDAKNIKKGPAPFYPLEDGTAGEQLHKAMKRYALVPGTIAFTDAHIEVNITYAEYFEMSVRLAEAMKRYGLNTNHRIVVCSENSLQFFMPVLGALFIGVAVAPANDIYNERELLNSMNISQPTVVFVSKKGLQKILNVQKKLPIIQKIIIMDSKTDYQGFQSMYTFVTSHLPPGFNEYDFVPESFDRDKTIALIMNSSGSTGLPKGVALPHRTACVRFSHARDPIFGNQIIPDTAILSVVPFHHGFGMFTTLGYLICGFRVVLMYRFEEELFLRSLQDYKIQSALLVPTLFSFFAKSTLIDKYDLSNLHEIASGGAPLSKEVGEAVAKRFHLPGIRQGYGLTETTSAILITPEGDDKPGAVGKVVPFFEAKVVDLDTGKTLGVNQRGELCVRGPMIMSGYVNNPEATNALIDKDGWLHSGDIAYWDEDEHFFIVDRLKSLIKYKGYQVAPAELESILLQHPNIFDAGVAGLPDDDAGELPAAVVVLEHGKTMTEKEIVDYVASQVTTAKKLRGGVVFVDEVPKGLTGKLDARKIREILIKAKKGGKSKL
# Assay: qHTS profiling assay for firefly luciferase inhibitor/activator using purifed enzyme and Km concentrations of substrates (counterscreen for miR-21 project); further: nearly all actives have a fitted effect of over 55% in size;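 on activity change, negative = inhibition: plate controls were vehicle for no effect and reference inhibitor for full effect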
# Details: purified FLuc, luminescence inhibition; series mostly up to 57.5 µM; activity change, negative = inhibition: at the top concentration
# Procedure, shortened: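 Purified P. pyralis luciferase, 10 nM final, with Km-level 10 uM D-luciferin and 10 uM ATP in 50 mM Tris acetate pH 7.5, 10 mM Mg acetate, 0.01% Tween-20, 0.05% BSA; 6-point qHTS titration about 60 µM downward; luminescence read.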
# Potency means the concentration at half of the fitted maximal effect.
SMILES,Potency,"activity change, negative = inhibition"
COc1cccc(-c2nn(-c3ccccc3)cc2/C=C(\C#N)C(=O)NCCCn2ccnc2)c1,,-21.4%
CCCC(=O)Nc1cccc(NC(=S)NC(=O)C(C)Oc2ccc(Cl)cc2Cl)c1 (stereo not drawn),,0.164%
O=C(CCOc1ccccc1)N(Cc1cccnc1)c1nc2ccc(Cl)cc2s1,,-5.41%
CN(C(=O)CCN1C(=O)/C(=C/c2ccccc2F)SC1=S)C1CCS(=O)(=O)C1 (stereo not drawn),26.9 µM (active),
CC1Cc2cc(S(=O)(=O)CCC(=O)Nc3ccc(F)c(Cl)c3)ccc2N1C(=O)C1CC1 (stereo not drawn),,-7.53%
COc1ccc(CCNC(=O)c2c(C)nn(-c3ccccc3)c2Cl)cc1,,0.672%
CC(C)[C@H](NC(=O)c1ccc(F)cc1)C(=O)OCC(=O)NC(=O)c1cccn1C,,0.441%
COc1ccc(C2(C)NC(=O)N(CC(=O)c3ccc4c(c3)OCO4)C2=O)cc1 (stereo not drawn),,5.52%
CCn1c(SCC(=O)NCC2CCCO2)nc2ccccc21 (stereo not drawn),,2.93%
NS(=O)(=O)c1ccc2nc(NC(=O)CS(=O)(=O)c3ccc(F)cc3)sc2c1,,-8.95%
COc1ccc(N(Cc2ccccc2)S(=O)(=O)c2cccc(C(=O)O)c2)cc1,,1.17%
Cc1cc(Br)ccc1NC(=S)NC1CCCC1,,-16.2%
COc1ccc(Br)cc1CN1CCN(C(=O)c2cccc(OC)c2OC)CC1,,5.02%
CC(=O)Nc1cccc(Nc2nc(-c3cccs3)nc3ccccc23)c1,23.9 µM (active),
CCNC(=S)NNC(=O)c1ccc2ncccc2c1,,-6.07%
S=c1[nH]c(-c2cccs2)cn1-c1ccccc1,,-15.8%
O=C(O)c1ccc(N/N=C/c2ccc3ncccc3c2)cc1,0.675 µM (active),
COc1ccc(NC(=O)CCN2C(=O)/C(=C/c3ccc4c(c3)OCO4)SC2=S)cc1,,1.43%
COc1ccc(CC(=O)Nc2ccc(C(=O)NC(C)(C)C)cc2)cc1,,-8.31%
COc1c(Cl)cc(Cl)cc1C(=O)Nc1cccc2cccnc12,,-0.765%
Cc1nc2ccc(C(=O)N3CCN(c4ccccc4)CC3)cc2s1,,0.986%
Cc1nn(C(C)C(=O)Nc2ccc(C(C)C)cc2)c(=O)c2c1sc1ccccc12 (stereo not drawn),,-10.5%
CCC(=O)Nc1ccc(C(=O)NNC(=O)c2ccc(Cl)cc2)cc1,,-3.51%
CCC(=O)N1CCc2cc(CNC(=O)Nc3ccccc3Cl)ccc21,,-15.3%
CCCc1cc(=S)n2c([nH]c3ccccc32)c1C#N,19 µM (active),
Cc1ccccc1C(=O)Nc1ccccc1NC(=O)c1ccccc1C,,-0.392%
CCn1c(CSc2nc(C)cc(C)n2)nnc1SCC(N)=O,,0.421%

SMILES,Potency,"activity change, negative = inhibition"
Cc1cccc(NC(=O)c2cccnc2Cl)n1,,2.18%
CN1OC(COC(=O)c2ccc(Cl)cc2)CC1c1ccccc1 (stereo not drawn),19 µM (active),
COc1ccc(Cl)cc1NC(=O)CCC(=O)c1ccc(C)cc1,,2.33%
COc1cc(OC)c(C(=O)OC(C)C(=O)Nc2cc(C(F)(F)F)ccc2Cl)cc1OC (stereo not drawn),,-0.387%
C=CCN1CCN(C(=O)CCCc2ccccc2)CC1,2.13 µM (active),
Cc1ccc(Nc2ncnc3c2cnn3C)c(C)c1,,-2.04%
O=C(/C=C/c1ccccc1)c1ccccc1O,3.38 µM (active),
COc1ccc(OC)c(NC(=O)CSc2nc3ccccc3nc2N2CCCCC2)c1,,6.02%
CC(C)(C)C(=O)OCc1nc(-c2ccc(O)c(O)c2)cs1,4.26 µM (active),
COC(=O)c1ccc(-c2nc3cc(NC(C)=O)ccc3o2)cc1,,-6.59%
Cc1ccccc1C(=O)Nc1sc2c(c1C(=O)N1CCC(C)CC1)CCCC2,,-1.02%
COc1ccccc1NC(=O)C1=C(C)NC(=O)NC1c1ccc(C)s1 (stereo not drawn),,-1.32%
CN(CC(=O)Nc1ccc(F)c(F)c1F)C(=O)Cn1cnc2c1c(=O)n(C)c(=O)n2C,,2%
Cc1ccc(-c2noc(CC(c3ccccc3)c3ccccc3)n2)cc1,,10.8%
O=C(c1ccc(C(F)(F)F)cc1)N1CCC(c2nc(-c3ccc(S(=O)(=O)N4CCCC4)cc3)no2)CC1,,-8.47%
CC(=O)c1ccc(NC(=O)CSc2nc(-c3ccccc3F)nc3c2c(=O)n(C)c(=O)n3C)cc1,,4.57%
CCOC(=O)c1cc2c(=O)n3ccccc3nc2n(Cc2ccco2)c1=NC(=O)c1ccc(F)cc1,,-0.239%
Cc1cccc(-c2nc(SCC(=O)Nc3cc(C)on3)c3c(=O)n(C)c(=O)n(C)c3n2)c1,,-3.67%
COc1cccc(NCCC(=O)c2cccc([N+](=O)[O-])c2)c1,15.1 µM (active),
CCN(C(=O)CSc1ncnc2sccc12)c1c(N)n(Cc2ccccc2)c(=O)[nH]c1=O,,6.9%
COc1cc(/C=N/NC(=O)CNC(=O)c2ccncc2)ccc1OC(C)=O,,3.06%
O=C(Nc1ccc(Cl)cc1)Nc1nnc(/C=C/c2ccccc2)s1,,-2.18%
COc1ccc(-c2nc3c4ccccc4n(CC(=O)Nc4ccc(C(C)=O)cc4)c(=O)n3n2)cc1,,5.2%
COc1ccc(-n2c(C)cc(C(=O)COC(=O)c3cc(OC)c(OC)cc3NC(=O)c3cccs3)c2C)cc1,,-2.76%
O=S1(=O)C=C(SCCN2CCCC2)c2ccccc21,,-2.28%
CCOC(=O)c1c(-c2ccc(C)cc2)csc1/N=C(\C)C1=C(O)c2ccccc2C1=O,2.69 µM (active),
